Laboratory results taken from PubChem BioAssay AID493100 (Broad Institute, 2011).
Results with a measured potency or affinity are listed apart. Records with an inconclusive call do not appear. Activity calls are given as the source filed them.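 The calls were made as follows: active = decreasing signal in every run, fitted half-effect dose at most ten times the top valid dose; inconclusive = runs disagree, weak flat effect, or poor curve fit; inactive = every run inactive, signal rises included.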

Assay: blockers of SFLLRN-triggered platelet ATP secretion – cell-based, human platelets, luminescence, dry powder, dose response (AID 493100)
Details: SFLLRN-induced ATP dense granule secretion; series mostly up to 35 µM

outcome, inactive:
C/C(=N\NC(=O)c1ccccc1)c1ccc(NC(=O)C(F)(F)F)cc1
CCCC(=O)Nc1cccc(NC(=O)c2cccnc2)c1
CCCC(=O)Nc1cccc(NC(=O)c2cccc(Oc3ccccc3)c2)c1
CC(=O)N/N=C(\C)c1ccc(NC(=O)C2CC2)cc1
O=Cc1ccc(NC(=O)C(F)(F)F)cc1
CCCCC(=O)Nc1cccc(NC(=O)c2ccccc2Br)c1
CCCC(=O)Nc1cccc(NC(=O)c2cccc(S(C)(=O)=O)c2)c1
CCCC(=O)Nc1cccc(NC(=O)c2cccc(-c3ccccc3)c2)c1
CCCC(=O)Nc1cccc(NC(=O)c2ccc(C)cc2)c1
CCCC(=O)Nc1cccc(NC(=O)c2cccc([N+](=O)[O-])c2)c1
O=C(Nc1cccc(NC(=O)c2ccccc2Br)c1)c1ccccc1
NNC(=O)C1CCCC1
CCCC(=O)Nc1cccc(NC(=O)c2ccc(F)cc2)c1
CCCC(=O)Nc1cccc(NC(=O)c2ccco2)c1
C/C(=N\NC(=O)C1CCCC1)c1ccc(Cl)cc1
CCCC(=O)Nc1cccc(NC(=O)c2ccc(C(F)(F)F)cc2)c1
CC(=O)Nc1c(C#N)c(-c2ccccc2)c(C#N)c(=O)n1-c1ccc(C)cc1
CCCC(=O)Nc1cccc(NC(=O)c2ccccc2OC)c1
CC(=O)Nc1cccc(NC(=O)c2ccccc2Cl)c1
O=C(Nc1cccc(NC(=O)c2ccccc2Cl)c1)c1ccco1
CC(=O)c1ccc(NC(=O)C(F)(F)F)cc1
CCCC(=O)Nc1cccc(NC(=O)c2ccc(S(C)(=O)=O)cc2)c1
CCCC(=O)Nc1cccc(NC(=O)c2ccc(OC)cc2)c1
CC(=O)Nc1cccc(NC(=O)c2cccc(Cl)c2)c1
CCCC(=O)Nc1cccc(NC(=O)c2cnc3ccccc3c2)c1
CCCC(=O)Nc1cccc(NC(=O)c2ccc(Cl)cc2)c1
CC(=O)Nc1ccc(/C=N/NC(=O)CC2CCCCC2)cc1
